# Only a selection was taken, and hits are over-represented in it overall.
# VACV E9 pol inh: inhibitors of vaccinia virus processive DNA synthesis (E9 polymerase); in vitro processive DNA synthesis, absorbance read-out; stronger effect = lower value; normalized absorbance, % (concentration not given with the values); actives 0.94% (n = 46,000); AID 493162; in the data active = normalized absorbance mostly below about 85%, no sharp cut-off; inactive = mostly above about 86%
# Active calls of the source: *.
SMILES,VACV E9 pol inh
CCNc1cc(N(C)C)c2noc3c2c1C(=O)c1ccccc1-3,72.4
CC(Nc1ccccc1)C(=O)Nc1cc(C(F)(F)F)ccc1Cl (stereo not given),99.9
Cc1c(C(=O)N(C)C2CCN(C)CC2)cnn1-c1ccc(Cl)cc1,94.6
CC(C)S(=O)(=O)/C(C#N)=C/N1CCC(C(F)(F)F)CC1,99.0
Cc1ccc(Nc2ccc3noc4c3c2C(=O)c2ccccc2-4)cc1,100.5
CS(=O)(=O)NCc1cccc2ccccc12,100.0
Cc1nn(-c2ccccc2)c(C)c1Sc1ccccc1,100.2
NCCCc1nc2cc3sc(CCCN)nc3cc2s1,60.5*
O=C(c1ccccc1)c1ccccc1C(=O)c1ccccc1,96.2
Oc1ccccc1CNc1ccc(C2CCCCC2)cc1,92.7
CCN1CCN(c2ccc(Nc3ccnc4cc5ccccc5cc34)cc2)CC1,14.0*
COc1cc(C(=O)NCc2ccc(OCCN(C)C)cc2)cc(OC)c1OC,100.6
CN(C(=O)c1cc(-c2cccs2)nc2ccccc12)c1ccccc1,106.9
COC(=O)c1ccc(NN)cc1,81.0*
CCN(CC)c1ncnc2c1[nH]c1ccc(C)cc12,99.9
Fc1cccc(F)c1CNCC1NCCc2ccccc21 (stereo not given),100.4
COC(=O)CN1C=C(C(=O)OC)C(c2ccc(Cl)cc2)C(C(=O)OC)=C1,100.3
Fc1ccc(NC2=NCCN2)cc1,101.6
O=C(NC1CCCCC1)c1cc(-c2ccccn2)nc2ccccc12,98.3
Cc1ccc(CS(=O)(=O)Cc2ccc(C(=O)N3CCc4ccccc4C3)o2)cc1,100.6
CCOc1ccc(-c2nnc3ccc(SCc4ccc(C(=O)OC)o4)nn23)cc1,89.3
C[n+]1c(/C=C/Nc2ccccc2)sc2ccccc21,74.7*
O=C(O)CCNc1ncnc2sc3c(c12)CCCC3,99.6
CCNc1nc2c(C)cccc2s1,103.8
CCOC(=O)c1cnn(C(=O)c2ccc(-n3c(C)ccc3C)cc2)c1N,66.1*
SMILES,VACV E9 pol inh
O=C(O)CNC(=O)C1CCCCC1,103.0
O=C(CN1c2cccc3cccc(c23)S1(=O)=O)NCc1ccccc1,100.0
O=C(Cc1cccc2ccccc12)N1CCN(Cc2ccccc2)CC1,101.9
CCN(C(=O)c1cnc2ccccn2c1=O)c1ccccc1C,99.4
O=C(O)CCC1CCCCCCCCCCC1,73.9*
C[n+]1ccc(/C=C/c2ccc3c(c2)OCO3)c2ccccc21,59.9*
CC1CCCCN1c1nc(-c2ccccc2O)nc2ccccc12 (stereo not given),100.3
COc1ccc2c(c1)[C@@]1(C)CCC[C@](C)(CO)C1CC2 (stereo not given in full),100.2
Cc1ccc(Nc2cc(C(=O)NCCC(C)C)c3ccccc3n2)cc1C,71.1*
CC(=O)Nc1cccc(-c2nc3ccccc3[nH]2)c1,89.5
O=S1(=O)CCC(N=Cc2ccc(-c3cccc(C(F)(F)F)c3)o2)C1 (stereo not given),97.8
Clc1ccc2oc(-c3ccccc3)cc(=NCCN3CCOCC3)c2c1,96.1
C=Cc1c(C)c2cc3[nH]c(cc4nc(cc5nc(cc1[nH]2)C(C)=C5CCC(=O)O)C(CCC(=O)O)=C4C)c(C)c3C=C,21.7*
Cc1[nH]c2ccccc2c1N=CN(C)C,100.3
CCOc1ccc(Oc2cc(NC(=O)c3ccc(F)cc3)cc(NC(=O)c3ccc(F)cc3)c2)cc1,100.0
N#C/C=C(\Nc1ccc(Br)cc1)c1ccccc1,100.9
CN1CCc2c(-c3cccs3)nc(OCc3ccccc3Br)c(C#N)c2C1,45.9*
CN(C)CCCn1cc(C2=C(c3c[nH]c4ccccc34)C(=O)NC2=O)c2ccccc21,67.5*
O=C1N[C@H](C(=O)O)C1Cc1ccccc1 (stereo not given in full),98.6
Cc1ccc(/C=N/N2C(=O)C3C(C2=O)C2C=CC3C23CC3)o1 (stereo not given),100.6
N#Cc1c(-c2ccco2)cc(-c2cccs2)nc1OCc1ccc(F)cc1,89.0
CCOC(=O)c1ccccc1NC(=O)NCc1noc2ccc(C)cc12,105.4
Clc1ccc(C=NCc2ccc(-c3cccs3)s2)cc1,99.4
CC1CN(CN2C(=O)c3ccccc3C2=O)CC(C)O1 (stereo not given),99.4
O=C1SC(c2ccccc2)=N/C1=C/c1ccco1,99.9
SMILES,VACV E9 pol inh
Cc1csc2sc(C=NCc3cccs3)c(C)c12,62.7*
CCOC(=O)N1CCN(c2cc(NCCC(=O)O)c3c4c(onc24)-c2ccccc2C3=O)CC1,69.5*
S=C(NCCN1CCOCC1)Nc1ccc(Cl)cc1,100.1
COc1ccc2c(c1)C=C(C(=O)Nc1ccccc1)CO2,103.4
Nc1sc2c(c1C(=O)c1ccccc1)CCCC2,100.8
[O-]/C(=C(\C(=S)Nc1ccccc1)[n+]1ccccc1)c1ccccc1,99.6
Brc1ccccc1[C@@H]1Nc2ccccc2[C@@H]2C=CC[C@@H]21,100.1
CC(=O)Nc1cccc(-n2nnc(SCc3cc(Cl)cc4c3OCOC4)n2)c1,100.2
Cc1ccc2nc(NC(=O)c3ccccc3C(=O)O)sc2c1,90.6
CC1=C/C(=C/c2ccco2)C(=O)O1,99.6
Cn1c(CSc2cc(C(F)(F)F)nc3ccccc23)n[nH]c1=S,96.2
Cc1ccc2onc(CC(=O)NC3CCCCC3)c2c1,96.6
COc1cccc2sc(NC(=O)c3ccccc3Cl)nc12,106.8
CC(O)CN=c1cc(-c2ccccc2)oc2ccc(Cl)cc12 (stereo not given),45.6*
Cc1ccc(Nc2nc(N3CC(C)OC(C)C3)nc3c2cnn3C)cc1Cl (stereo not given),97.0
Cc1nn(-c2ccccc2)c2sc(C#N)c(N)c12,79.9*
Cc1ccc(C(=O)c2cccs2)s1,99.1
CCN(CC)CCNc1ccc(CO)c2sc3ccccc3c(=O)c12,59.8*
O=C1N/C(=N\O)S/C1=C/c1ccc(O)cc1,84.2*
COc1ccc2c(c1OC)C(=O)OC2[C@H]1c2c(cc3c(c2OC)OCO3)CCN1C (stereo not given in full),97.2
Cn1cnnc1SCC(=O)N1c2ccccc2Sc2ccc(Cl)cc21,95.8
O=C(Cc1noc2ccccc12)NCc1cccc(Cl)c1,104.5
Cc1cc(C(=O)OCC(N)=O)c(C)o1,101.0
O=C1CC(Nc2ccc(N3CCOCC3)cc2)C(=O)N1c1ccccc1C(F)(F)F (stereo not given),95.2
C=CCn1c(SCC(=O)c2ccccc2)nnc1-c1ccc(OC)c(OC)c1,107.0
SMILES,VACV E9 pol inh
COC(=O)C1=C(C)N(c2ccccc2Cl)C(=O)/C1=C\c1cccs1,100.5
CC(C)NC(=O)C(C)n1cccc1C(=O)c1ccccc1 (stereo not given),104.0
CN1CCN(c2ccc(CNC(=O)c3ccc4nsnc4c3)cc2)CC1,95.1
CC(c1ccccc1)C1C(C#N)=C(N)Oc2c1c(=O)oc1ccccc21 (stereo not given),99.2
CCc1ccc2oc(-c3ccccc3)cc(=NCc3cccnc3)c2c1,79.8*
Cc1nn(-c2ccccc2)c2sc(C(=O)NC(C)C)cc12,82.5
O=C1/C(=C/c2ccco2)Cc2ccccc21,88.9
Cc1nc2ccccc2n1C/C=C/c1ccccc1,98.4
Cc1cc(Nc2ccccc2)n2cnnc2n1,87.5
Cc1c(Br)c(C(F)(F)F)nn1CC(N)=O,100.7
O=C(CSc1nc2ccc(N3C(=O)c4ccccc4C3=O)cc2s1)c1ccccc1,97.6
Cc1ccc(N=C2C(=O)N(C)c3ccccc32)cc1,93.3

# Screens: PubChem BioAssay, ICCB-Longwood Screening Facility, Harvard Medical School
